Data on nine compounds can be found in PubChem BioAssay (NCATS).

One test has as its system CRL-7250. Description: Cytotoxic Profiling of Annotated Libraries Using Quantitative High-Throughput Screening (AID 1296008). On max response: on the % scale 0 is the no-effect control and ±100 the full control effect. The settings on record: Five cell lines viability, CellTiter-Glo ATP luminescence, 48-72 h; max response: stronger effect = lower value. An outline of the steps: (§1)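 Compounds were pin-transferred onto cells and incubated 48 or 72 hr at 37 degree Celsius, 95% humidity. CellTiter-Glo was added, plates sat 10 min at room temperature, then ATP-coupled luminescence was imaged as the viability read-out.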

Test [1] concerns HaCat. The description is as above. Particulars: Five cell lines viability, CellTiter-Glo ATP luminescence, 48-72 h; max response: stronger effect = lower value. An outline of the steps: as §1
Another test relates to KB-3-1. The description is as above. The settings on record: Five cell lines viability, CellTiter-Glo ATP luminescence, 48-72 h; max response: stronger effect = lower value. In a few lines: as §1
On the technique in general: ATP-based viability assays read luminescence as a measure of living cells.

A further test concerns NIH3T3. Described as above. The settings on record: Five cell lines viability, CellTiter-Glo ATP luminescence, 48-72 h; max response: stronger effect = lower value. In a few lines: as §1
The subject of another test is MCC-13. In words: qHTS assay to identify novel small-molecules to repurpose for Merkel cell carcinoma treatment (AID 1296009). The settings on record: MCC and control cell lines, CellTiter-Glo viability, 72 h; series mostly up to 46 µM. An outline of the steps: (§2)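 Cells exposed to NPC (8-point) and MIPE (11-point) compound dilutions for 72 hr at 37 degree celsius; viability read by CellTiter-Glo luminescence, normalized to no-cell and DMSO in-plate controls.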
(In qHTS, concentration-response curves come from the screen itself.)

Another test relates to MKL-2. The test is described as above. Particulars: MCC and control cell lines, CellTiter-Glo viability, 72 h; series mostly up to 46 µM. An outline of the steps:
as §2

Another test relates to MCC-26. Described as above. The settings on record: MCC and control cell lines, CellTiter-Glo viability, 72 h; series mostly up to 46 µM. In a few lines: as §2
The next test concerns MKL-1. The description is as above. Particulars: MCC and control cell lines, CellTiter-Glo viability, 72 h; series mostly up to 46 µM. In a few lines:
as §2

The subject of another test is UISO. The test is described as above. Particulars: MCC and control cell lines, CellTiter-Glo viability, 72 h; series mostly up to 46 µM. An outline of the steps: as §2
In the next test the test system is WaGa. The description is as above. The settings on record: MCC and control cell lines, CellTiter-Glo viability, 72 h; series mostly up to 46 µM. In a few lines:
as §2

For test [2], the system named is HACAT. The description is as above. The settings on record: MCC and control cell lines, CellTiter-Glo viability, 72 h; at 44.8 µM (top of the series) unless noted. An outline of the steps: as §2
For a further test, the system named is SC27B. In words: qHTS profiling for inhibitors of Plasmodium falciparum proliferation (AID 504749). Further: potency means the concentration at half of the fitted maximal effect. Particulars: P. falciparum in erythrocytes, SYBR Green DNA, 72 h; series mostly up to 28.7 µM. In a few lines: (§3)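 P. falciparum-infected erythrocytes (0.3% parasitemia, 2.5% hematocrit final) were exposed to compounds for 72 h at 37 C in 5% CO2, then lysed with SYBR Green buffer overnight at room temperature; parasite DNA fluorescence was normalized to artemisinin and DMSO controls.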

The subject of the next test is TAB109. The test is described as above. Particulars: P. falciparum in erythrocytes, SYBR Green DNA, 72 h; series mostly up to 28.7 µM. An outline of the steps:
as §3

The subject of another test is TAB113. Described as above. Particulars: P. falciparum in erythrocytes, SYBR Green DNA, 72 h; series mostly up to 28.7 µM. An outline of the steps:
as §3

In another test the test system is TAB165. Described as above. Particulars: P. falciparum in erythrocytes, SYBR Green DNA, 72 h; series mostly up to 28.7 µM. In a few lines:
as §3

Another test relates to W2. Described as above. The settings on record: P. falciparum in erythrocytes, SYBR Green DNA, 72 h; series mostly up to 28.7 µM. An outline of the steps:
as §3

Records with an inconclusive call do not appear. Unmarked numbers belong to inactive results. The source made the active and inactive calls. The call rests on the fitted dose curve; in most records, active means well fitted inhibition curve with a large enough effect; inconclusive means small, poorly fitted or top-dose-only effect; inactive means flat fitted curve, though single readings scatter.
Further: nearly all actives have a fitted effect of over 60% in size.

With `CNC(C)Cc1ccc2c(c1)OCO2` (stereo unspecified), the max response is 4.98% in the test on CRL-7250, -2.61% in the test with HaCat [1], -21.8% with KB-3-1 and 0.465% with NIH3T3. The Potency entry in the test on MCC-13 and in the test on MKL-2 was “inactive” in each case.

On to `CCC1(c2cccc(O)c2)CCCCN(C)C1` (stereo unspecified), for which the max response with CRL-7250 is -9.91%; with HaCat [1] it was -5.66%; in the test with KB-3-1, 24.1%; in the test with NIH3T3, 2.43%. Besides, the Potency result with MCC-13, with MCC-26, in the test on MKL-1, with MKL-2, in the test with UISO and with WaGa was “inactive” throughout.

For `CC(C)=C[C@@H]1[C@@H](C(=O)OCc2coc(Cc3ccccc3)c2)C1(C)C`, the max response in the test with CRL-7250 is 2.34%; with KB-3-1 it was 6.83%; with NIH3T3, -1.15%. In addition, the result in the test on HaCat [1] and in the test on HACAT [2] was inactive. The Potency result with MCC-13, in the test on MCC-26, in the test on MKL-1, in the test with MKL-2 and in the test with UISO was “inactive” each time.

For the compound `CCN(CC)Cc1nccn1-c1ccc([N+](=O)[O-])cc1C(=O)c1ccccc1Cl`, the max response was -12.2% in the test on CRL-7250, -4.42% in the test on KB-3-1 and -7.47% with NIH3T3. Also, the call in the test with HaCat [1] and in the test on HACAT [2] was inactive. In addition, the Potency entry in the test with MCC-13, with MCC-26, in the test on MKL-1, in the test on MKL-2, in the test with UISO and with WaGa was “inactive” throughout.

On to `CCOC(=O)c1ncn2c1CN(C)C(=O)c1c(I)cccc1-2`, for which the max response with CRL-7250 is -19.8%; in the test on HaCat [1] it was -1.53%; in the test on KB-3-1, 1.54%; with NIH3T3 it was -15.1%. In addition, the Potency result with MCC-13, in the test on MCC-26, with MKL-1, with MKL-2, in the test with UISO and in the test on WaGa was “inactive” each time.

Regarding `COc1cc(CC(C)N)cc2c1OCO2` (stereo unspecified), the max response in the test on CRL-7250 was -5.81%; in the test with HaCat [1], 1.78%; in the test on KB-3-1, -6.39%; in the test on NIH3T3, -6.97%. The Potency result in the test with MCC-13, with MCC-26, with MKL-1, in the test with MKL-2, in the test with UISO and with WaGa was “inactive” in each case.

For the compound `O=C(CCCN1CCC(n2c(=O)[nH]c3ccccc32)CC1)c1ccc(F)cc1`, the Potency in the test with SC27B was 2000 nM (active); with TAB109 it was 1000 nM (active); in the test on TAB113, 1260 nM (active); with TAB165 it was 1000 nM (active); in the test on W2 it was 642 nM (active). Besides, the max response in the test on CRL-7250 is -0.196%; with KB-3-1 it was -5.74%; in the test on NIH3T3 it was 0.676%. The compound was called inactive in the test on HaCat [1] and in the test on HACAT [2]. The Potency entry with MCC-13, with MCC-26, with MKL-1, with MKL-2, with UISO and in the test with WaGa was “inactive” in each case.

Turning to `CC[C@H]1C[C@H]2[C@@H]3CCC4=CC(=O)CC[C@@H]4[C@H]3CC[C@]2(C)[C@H]1O`, the max response with CRL-7250 was -11.6%; with HaCat [1], 2.56%; in the test on NIH3T3 it was -0.575%. Moreover, the call in the test with KB-3-1 was inactive. Moreover, the Potency result in the test on MCC-13, in the test on MCC-26, with MKL-1, in the test with UISO and in the test on WaGa was “inactive” throughout.

Turning to `C=CCOC(Cn1ccnc1)c1ccc(Cl)cc1Cl` (stereo unspecified), the Potency is 10000 nM (active) with SC27B; 7940 nM (active) with TAB109; 8910 nM (active) in the test with TAB113; 3160 nM (active) with TAB165; 4260 nM (active) in the test on W2. The results for the max response with CRL-7250, in the test on KB-3-1 and in the test with NIH3T3 were -16.8%, 2.22% and -13%, respectively. Besides, the result with HaCat [1] and in the test on HACAT [2] was inactive. In addition, the Potency entry in the test on MCC-13, in the test with MCC-26, with MKL-1 and in the test with WaGa was “inactive” each time.
